PAX8 inh HTS: inhibitors of PAX8 transcriptional activity in RMG-I cells; RMG-I TPO-luciferase reporter, SteadyGlo, 24 h; inhibition, % at 12.6 µM; 360,000 compounds, 1.2% hits; AID 652154;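 active = mean replicate inhibition at least 60% with every replicate also reaching 60%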;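 also: luciferase light reporting Pax8 driven TPO promoter activity; plate controls were median of neutral control wells for no effect and mitoxantrone controls for full effect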
GAA850 FXN act: increases GAA850 frataxin promoter reporter activity; AID 540364; activation, % at 6 µM; HEK293 lucGAA850 FXN promoter luciferase reporter, 24 h; percent of 10 µM SAHA response; 360,000 compounds, 0.56% hits;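 active = activation above the average of all compounds screened plus 3 SD, cutoff fixed separately per campaign, cut at about 7.5% in these data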;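 also: 0% = DMSO wells and 100% = 10 µM SAHA wells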
EWS-Fli block: EWS/Fli transcriptional activity inhibition; 350,000 compounds, 0.67% hits; A673 NR0B1-luciferase reporter, viability-normalised; inhibition, % at 12.6 µM; AID 651661;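 active = mean inhibition of at least 50% after viability correction, with every replicate also passing that limit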;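 also: firefly luciferase signal divided by Alamar Blue viability fluorescence both relative to DMSO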
F508del corr: correctors of CFTR F508del function in bronchial epithelial cells; AID 720511; activity (quench increase), % at 7.58 µM; CFBE cells, YFP halide quenching; stimulated with forskolin plus potentiator P3; % fluorescence drop versus neutral controls; 350,000 compounds, 0.36% hits;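 active = mean added fluorescence quench of at least 8% versus neutral control, with both replicates also reaching 8%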;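 also: cells transiently co-express mutant CFTR-F508del with the halide-sensitive YFP; corrector assay measuring rescue of mutant channel to the surface after 24 h compound exposure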
HIV Env fusion: blocks HIV Env-driven cell-cell fusion; inhibition, % at 12.3 µM; 360,000 compounds, 1.1% hits; HeLa-JRFL Env/CEM21 cell fusion, luciferase; AID 651610;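 active = mean replicate inhibition score of at least 50 and every replicate individually at or above 50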;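 also: 0% = plate neutral controls and 100% = maraviroc near 300 nM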
Starred values were filed as active, the others as inactive; ! = repeats disagree; [ ] = remark or other dose. An excerpt weighted towards active compounds, which were near 2.5% of everything screened.

Results for Cc1ccc(S(=O)(=O)NCC[C@@H]2CC[C@@H](NC(=O)c3cnccn3)[C@@H](CO)O2)cc1 ?
PAX8 inh HTS: -19.6; EWS-Fli block: 7.3; F508del corr: 0.8; HIV Env fusion: -261.7[16.7 µM]

Results for C[C@H]1CN([C@@H](C)CO)C(=O)CCCn2nncc2CO[C@@H]1CN(C)C(=O)Nc1ccc(-c2cccs2)cc1 ?
PAX8 inh HTS: 75.6*; EWS-Fli block: -10.2; F508del corr: -1.2

What do the screens show for `Fc1ccccc1-c1nc(-c2ccccc2)no1`?
PAX8 inh HTS: -114.9; GAA850 FXN act: 2.7; HIV Env fusion: -402.5

What do the screens show for `Cc1ccc(S(=O)(=O)N2[C@H](C(C)C)[C@H]3[C@H]4C(=O)N(c5ccccc5)C(=O)[C@H]4CC(=O)[C@H]3[C@@H]2c2ccccc2)cc1`?
PAX8 inh HTS: -17.7; EWS-Fli block: -6.3; F508del corr: -1.7; HIV Env fusion: 59.2*

What do the screens show for `CCC(=O)NC[C@@H]1[C@H](c2ccccc2)[C@H](CO)N1C(=O)C1CCC1`?
PAX8 inh HTS: -3.2; EWS-Fli block: -3.7; F508del corr: -0.6

How did C[C@H](CO)N1C[C@H](C)[C@@H](CN(C)Cc2ccc(C(F)(F)F)cc2)OCCCC[C@H](C)Oc2ccc(NS(=O)(=O)c3cccs3)cc2C1=O do in these assays?
PAX8 inh HTS: 70.8*; EWS-Fli block: 13.7; F508del corr: 1.2; HIV Env fusion: -10.0[16.7 µM]

What do the screens show for `CCOc1cc(/C=C2\CN(CC)C/C(=C\c3ccc(O)c(OCC)c3)C2=O)ccc1O`?
PAX8 inh HTS: 13.4; GAA850 FXN act: -13.4; EWS-Fli block: 61.0*; F508del corr: -5.5; HIV Env fusion: 66.6*

What do the screens show for `CCOC(=O)[C@@H]1[C@H]2COc3ccc(Br)cc3[C@@H]2N2C(=O)N(c3cccc(Cl)c3)C(=O)[C@]12C`?
PAX8 inh HTS: 13.3; GAA850 FXN act: 1.1; EWS-Fli block: -6.4; F508del corr: -0.7; HIV Env fusion: 15.0

Results for Cc1cccc(-n2cnc3sc(C)c(C)c3c2=O)c1 ?
PAX8 inh HTS: -30.8; GAA850 FXN act: 1.6; EWS-Fli block: -14.9; F508del corr: 1.4; HIV Env fusion: -16.5

What do the screens show for `O=C(O)C[C@@H]1CC[C@@H](NC(=O)c2ccncc2)[C@H](CO)O1`?
PAX8 inh HTS: -12.2; EWS-Fli block: -7.2; F508del corr: -0.8; HIV Env fusion: 63.1*[16.7 µM]

What do the screens show for `O=C1[C@H]2[C@@H](C3CC3)N3C(=O)CN(Cc4ccccn4)C(=O)[C@@]3(Cc3ccccc3)[C@H]2C(=O)N1c1ccccc1`?
PAX8 inh HTS: -15.1; GAA850 FXN act: 1.7; EWS-Fli block: -3.0; F508del corr: 3.5; HIV Env fusion: 8.2

How did CCCCC1(C2CCCC2)NC(=O)NC1=O (centres undefined) do in these assays?
PAX8 inh HTS: -11.9; GAA850 FXN act: -1.6; EWS-Fli block: 3.8; F508del corr: 12.3*

What do the screens show for `Cc1ccc(NC2=C(Cl)C(=O)c3ccccc3C2=O)cc1`?
PAX8 inh HTS: -89.4; GAA850 FXN act: 3.8; EWS-Fli block: inconclusive; HIV Env fusion: -22.0

How did CCCC#Cc1ccc2c(c1)O[C@@H](CN(C)C(=O)c1cnccn1)[C@@H](C)CN([C@@H](C)CO)S2(=O)=O do in these assays?
EWS-Fli block: 53.6*; F508del corr: 1.1; HIV Env fusion: -3.4[16.7 µM]

How did O=C(c1ccccc1)N1CC2(C1)[C@@H](c1ccccc1)[C@@H](CO)N2CC1CC1 do in these assays?
PAX8 inh HTS: -0.4; EWS-Fli block: 3.3; F508del corr: 1.2

What do the screens show for `COC(=O)c1ccc(-c2nc(-c3cccs3)no2)cc1`?
PAX8 inh HTS: -55.8; GAA850 FXN act: -2.2; EWS-Fli block: 58.2*; F508del corr: -0.1; HIV Env fusion: -46.6

Results for C[C@@H]1CN([C@@H](C)CO)C(=O)c2cc(NS(=O)(=O)c3cccs3)ccc2O[C@@H](C)CCCCO[C@H]1CN(C)Cc1ccc(C(=O)O)cc1 ?
PAX8 inh HTS: 0.1; EWS-Fli block: -5.1; F508del corr: -1.4; HIV Env fusion: -1.1[16.7 µM]

What do the screens show for `COc1ccc([C@@H]2[C@@H]3C(=O)N(C(C)(C)C)C(=O)[C@@H]3[C@]3(Cc4ccccc4)C(=O)N(c4cccc(F)c4)C(=O)N23)cc1`?
PAX8 inh HTS: -3.1; GAA850 FXN act: -0.7; EWS-Fli block: -14.2; F508del corr: 1.0; HIV Env fusion: 44.8

How did CC(C)CC#Cc1cnc2c(c1)C(=O)N([C@@H](C)CO)C[C@H](C)[C@@H](CN(C)Cc1ccc(C(=O)O)cc1)O2 do in these assays?
EWS-Fli block: 8.8; F508del corr: -3.6; HIV Env fusion: -3.8[16.7 µM]

Results for C[C@@H]1CN([C@H](C)CO)C(=O)c2cc(NC(=O)c3ccncc3)ccc2O[C@@H]1CN(C)C ?
PAX8 inh HTS: -2.5; EWS-Fli block: 7.9; F508del corr: 0.6
